The text below walks through data of PubChem BioAssay (Tox21).

In test [1] the target is Estrogen receptor beta (Homo sapiens) (UniProt Q92731). Put plainly: qHTS assay to identify small molecule agonists of the estrogen receptor beta (ER-beta) signaling pathway (AID 1259377; active = well fitted activation curve with a large enough effect in the signal ratio in the repeat runs, not every such curve was filed as active; the % refers to the signal ratio). Summed up:
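In HEK293T cells bearing a UAS-beta-lactamase reporter under ER-beta control, DMSO-delivered compounds were incubated for 16 hr at 37C. Activity was detected as fluorescence 2 hours after LiveBLAzer B/G FRET substrate addition.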
For orientation: qHTS replaces the single test concentration by a dilution series.

Test [2] shares this target. Put plainly: qHTS assay to identify small molecule antagonists of the estrogen receptor beta (ER-beta) signaling pathway (AID 1259378; active = well fitted inhibition curve with a large enough effect in the signal ratio in the repeat runs, not every such curve was filed as active; the % refers to the signal ratio). Summed up:
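Antagonist mode: compounds added to beta-lactamase reporter HEK293T ER-beta-UAS cells stimulated with E2 (1nM final), 16 hr at 37C. LiveBLAzer B/G FRET substrate, 2 hours room temperature, fluorescence read-out.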

A short description of test [3]: qHTS assay to identify small molecule agonists of the androgen receptor (AR) signaling pathway in the presence of an antagonist - cell viability counter screen (AID 1259379; active = well fitted curve in the direction sought with a large enough effect in the repeat runs; an effect the other way counts as inactive or inconclusive; also: nearly all actives have a fitted effect of over 25% in size; also: potency is read from the fitted curve at half-maximal effect). Summed up:
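Nilutamide-containing (3.0uM final) MDA-kb2 cultures, 3,000 cells/well, were treated with compounds across 15 concentrations. After 16 hr at 37C with no CO2, cell viability was determined by CellTiter-Fluor fluorescence in the luciferase assay wells.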

A short description of test [4]: qHTS assay to identify small molecule agonists of the estrogen receptor beta (ER-beta) signaling pathway - cell viability counter screen (AID 1259380; active = well fitted curve in the direction sought with a large enough effect in the repeat runs; an effect the other way counts as inactive or inconclusive; also: nearly all actives have a fitted effect of over 30% in size; also: potency is read from the fitted curve at half-maximal effect). Summed up:
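Steps: plate ER-beta-UAS-bla HEK293T cells, rest 6 hr; add compounds in DMSO; incubate 16 hr at 37C, 5% CO2; add FRET substrate 2 hr; add CellTiter-Glo, wait 30 min at room temperature; read luminescence.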

Test [5] can be described thus: qHTS assay to identify small molecule antagonists of the estrogen receptor beta (ER-beta) signaling pathway - cell viability counter screen (AID 1259382; active = well fitted curve in the direction sought with a large enough effect in the repeat runs; an effect the other way counts as inactive or inconclusive; also: nearly all actives have a fitted effect of over 55% in size; also: potency is read from the fitted curve at half-maximal effect). Summed up:
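Viability is scored by CellTiter-Glo luminescence (30 min, room temperature) in ER-beta-UAS-bla HEK293T wells already read for reporter fluorescence. Compound exposure lasts 16 hr at 37C alongside 1nM 17-beta-estradiol in charcoal-stripped serum medium.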

The target in test [6] is Estrogen receptor (Homo sapiens) (UniProt P03372). The experiment in a line: qHTS assay to identify small molecule agonists of the estrogen receptor alpha (ER-alpha) signaling pathway in the presence of an antagonist (AID 1259383). Also: top concentration of the series differs between compounds; nearly all actives have a fitted effect of over 15% in size. Summed up:
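Readout was ERE-driven luciferase luminescence in VM7Luc4E2 cells, which express full-length ER-alpha endogenously. Compounds were tested at 15 concentrations for 22hr alongside 10.0nM ICI-182,780 (final concentration).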

The nature of test [7]: qHTS assay to identify small molecule agonists or antagonists of the thyroid stimulating hormone receptor (TSHR) signaling pathway - wild type cell line counter screen (AID 1259384). Summed up:
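Counter screen in untransfected Hek293: compounds (15-point titration, triplicate) plus phosphodiesterase inhibitor Ro20-1724 added after 18 h plating; 30 min RT. Intracellular cAMP via competitive d2/cryptate immunoassay, 1 h incubation.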

Test [8] deals with Thyrotropin receptor (Homo sapiens) (UniProt P16473). Put plainly: qHTS assay to identify small molecule antagonists of the thyroid stimulating hormone receptor (TSHR) signaling pathway (AID 1259385). Also: nearly all actives have a fitted effect of over 20% in size. Also: potency is read from the fitted curve at half-maximal effect. Summed up:
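Antagonist mode: compound-treated TSHR-expressing HEK293 cells were stimulated with 1.5 ng/mL TSH (final) in presence of Ro20-1724 for 30 min at RT. HTRF cAMP detection after 1 h; each compound tested at 15 concentrations, triplicate.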

Test [9] can be described thus: qHTS assay to identify small molecule antagonists of the sonic hedgehog signaling (Shh) pathway (AID 1259369). Also: nearly all actives have a fitted effect of over 45% in size. Also: potency is read from the fitted curve at half-maximal effect. Summed up: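 Stable Gli1-Luc reporter NIH/3T3 clone; quantitative HTS in stimulated mode with conditioned medium. Luminescence measured after 24hr compound treatment at 37 C.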
Test [10] concerns the target Androgen receptor (Homo sapiens) (UniProt P10275). Put plainly: qHTS assay to identify small molecule agonists of the androgen receptor (AR) signaling pathway in the presence of an antagonist (AID 1259381). Also: nearly all actives have a fitted effect of over 15% in size. Summed up: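 Reporter-gene luminescence from MDA-kb2 cells exposed 16hr at 37C (0% CO2) to 15-point compound titrations with 3.0uM final nilutamide as AR antagonist.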

Unmarked numbers belong to inactive results. Results filed as inconclusive are left out. Activity calls are given as the source filed them. Unless noted, calls follow the shape of the full dose curve.
% is scaled to controls: 0 for no effect and ±100 for the full control effect.

Sequence of Estrogen receptor beta (Homo sapiens) (Q92731 whole entry, looked up): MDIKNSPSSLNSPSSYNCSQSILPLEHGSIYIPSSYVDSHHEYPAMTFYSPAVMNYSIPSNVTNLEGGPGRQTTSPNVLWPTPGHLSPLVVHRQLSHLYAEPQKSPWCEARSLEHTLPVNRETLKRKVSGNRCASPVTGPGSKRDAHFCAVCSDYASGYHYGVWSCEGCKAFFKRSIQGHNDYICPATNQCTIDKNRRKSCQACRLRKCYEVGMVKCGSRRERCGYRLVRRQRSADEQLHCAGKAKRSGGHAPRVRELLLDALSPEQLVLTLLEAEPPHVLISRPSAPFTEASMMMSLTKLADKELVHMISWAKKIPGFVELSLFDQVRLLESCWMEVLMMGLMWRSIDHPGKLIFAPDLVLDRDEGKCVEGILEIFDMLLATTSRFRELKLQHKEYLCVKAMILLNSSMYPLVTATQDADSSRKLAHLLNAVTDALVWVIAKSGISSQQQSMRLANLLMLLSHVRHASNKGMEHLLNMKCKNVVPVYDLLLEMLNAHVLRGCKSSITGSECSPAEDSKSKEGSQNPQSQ
Sequence of Estrogen receptor (Homo sapiens) (P03372 whole entry, looked up): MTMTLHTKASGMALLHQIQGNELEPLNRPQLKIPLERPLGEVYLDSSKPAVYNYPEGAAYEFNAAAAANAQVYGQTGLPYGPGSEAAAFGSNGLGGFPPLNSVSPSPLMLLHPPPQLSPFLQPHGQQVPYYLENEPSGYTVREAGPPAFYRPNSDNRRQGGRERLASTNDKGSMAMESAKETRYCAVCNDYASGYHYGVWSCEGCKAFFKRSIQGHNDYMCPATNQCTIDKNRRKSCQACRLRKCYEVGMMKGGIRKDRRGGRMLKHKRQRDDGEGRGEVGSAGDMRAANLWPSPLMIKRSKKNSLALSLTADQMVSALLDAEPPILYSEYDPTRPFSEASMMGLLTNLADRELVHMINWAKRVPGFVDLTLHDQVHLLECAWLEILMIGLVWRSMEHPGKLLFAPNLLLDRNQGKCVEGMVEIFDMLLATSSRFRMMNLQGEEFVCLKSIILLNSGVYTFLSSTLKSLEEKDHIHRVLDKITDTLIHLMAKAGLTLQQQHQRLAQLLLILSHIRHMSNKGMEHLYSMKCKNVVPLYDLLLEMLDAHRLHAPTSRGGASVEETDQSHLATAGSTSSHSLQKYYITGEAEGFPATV
Sequence of Androgen receptor (Homo sapiens) (P10275 whole entry, looked up): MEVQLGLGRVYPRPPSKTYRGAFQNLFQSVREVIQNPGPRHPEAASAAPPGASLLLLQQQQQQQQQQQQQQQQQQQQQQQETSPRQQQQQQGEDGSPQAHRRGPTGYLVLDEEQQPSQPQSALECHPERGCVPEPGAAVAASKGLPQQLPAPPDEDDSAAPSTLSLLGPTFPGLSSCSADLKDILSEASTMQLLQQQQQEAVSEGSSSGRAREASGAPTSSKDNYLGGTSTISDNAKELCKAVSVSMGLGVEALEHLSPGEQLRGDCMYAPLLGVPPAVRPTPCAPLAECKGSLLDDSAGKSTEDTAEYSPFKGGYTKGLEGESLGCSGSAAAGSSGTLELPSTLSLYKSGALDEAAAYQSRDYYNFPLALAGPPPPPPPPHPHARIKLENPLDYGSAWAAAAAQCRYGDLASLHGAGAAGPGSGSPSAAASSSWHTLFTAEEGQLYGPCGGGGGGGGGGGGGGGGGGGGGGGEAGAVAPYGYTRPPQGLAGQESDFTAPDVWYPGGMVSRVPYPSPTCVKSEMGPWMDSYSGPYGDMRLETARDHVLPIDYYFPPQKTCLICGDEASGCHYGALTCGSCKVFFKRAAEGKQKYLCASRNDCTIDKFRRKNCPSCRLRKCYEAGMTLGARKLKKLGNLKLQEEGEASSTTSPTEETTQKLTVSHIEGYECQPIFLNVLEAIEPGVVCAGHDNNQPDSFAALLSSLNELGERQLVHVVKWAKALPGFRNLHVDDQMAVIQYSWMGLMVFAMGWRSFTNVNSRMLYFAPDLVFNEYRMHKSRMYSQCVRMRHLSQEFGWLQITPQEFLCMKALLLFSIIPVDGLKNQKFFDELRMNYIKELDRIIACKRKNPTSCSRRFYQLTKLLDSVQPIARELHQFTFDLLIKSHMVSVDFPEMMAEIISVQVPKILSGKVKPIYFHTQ
Sequence of Thyrotropin receptor (Homo sapiens) (P16473 whole entry, looked up): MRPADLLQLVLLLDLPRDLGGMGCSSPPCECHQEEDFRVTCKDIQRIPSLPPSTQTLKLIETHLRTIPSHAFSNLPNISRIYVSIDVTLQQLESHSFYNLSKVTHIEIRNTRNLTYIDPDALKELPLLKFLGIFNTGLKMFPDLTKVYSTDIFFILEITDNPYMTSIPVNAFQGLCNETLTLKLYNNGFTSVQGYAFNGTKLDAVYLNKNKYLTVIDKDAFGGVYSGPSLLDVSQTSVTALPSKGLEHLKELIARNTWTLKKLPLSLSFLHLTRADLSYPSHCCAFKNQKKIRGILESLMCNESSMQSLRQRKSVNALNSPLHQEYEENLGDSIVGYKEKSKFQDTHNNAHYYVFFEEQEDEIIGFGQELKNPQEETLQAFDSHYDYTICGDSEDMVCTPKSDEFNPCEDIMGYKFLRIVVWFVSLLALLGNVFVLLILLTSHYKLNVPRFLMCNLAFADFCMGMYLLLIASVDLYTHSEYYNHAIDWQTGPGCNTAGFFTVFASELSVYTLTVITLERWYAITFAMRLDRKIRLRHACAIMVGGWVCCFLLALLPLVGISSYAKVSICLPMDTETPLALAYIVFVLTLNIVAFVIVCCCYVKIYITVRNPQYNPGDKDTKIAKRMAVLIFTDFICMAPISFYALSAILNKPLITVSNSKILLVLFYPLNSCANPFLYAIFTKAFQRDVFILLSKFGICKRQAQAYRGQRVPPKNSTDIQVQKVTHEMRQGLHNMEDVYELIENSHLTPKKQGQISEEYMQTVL

For the molecule `C=C(C)CCCC(C)CCO` (stereo unspecified), the Potency result in test [1], in test [2], in test [3], in test [4], in test [5] and in test [6] was “inactive” each time. Besides, the Potency result in [8] is “inactive”. Moreover, the molecule was called inactive in test [7].
`O=C1c2ccccc2C(=O)N1CCc1noc(-c2ccc(CN3CCCCCC3)s2)n1`: the Potency in [9] is 22.3 µM (active); in [4], 3.15 µM (active). The Potency result in test [6] was “inactive”.
On to `CC1=Nc2ccc3ccccc3c2C1(C)C`, for which the Potency in [9] was 30.6 µM (active). The Potency result in test [3], in test [10], in test [6] and in test [8] was “inactive” in each case. Moreover, in test [7], the call was inactive.
For `O=C1NC(=O)c2cc([N+](=O)[O-])ccc21`, the Potency entry in test [1], in test [2], in test [3], in test [4], in [10] and in [5] was “inactive” in each case. The Potency result in test [6] and in test [8] was “inactive” each time. Further, the call in test [7] was inactive.
For the molecule `O=C(O)c1cccc(-c2noc(-c3ccccc3F)n2)c1`, the Potency in test [9] was 0.237 µM (active); in test [4], 26.6 µM (active). For the same molecule, the Potency result in test [3] and in [8] was “inactive” throughout. In addition, the molecule was called inactive in test [7].
`CC(=O)NC1(c2cccc(F)c2)CCN(CC[C@@]2(c3ccc(Cl)c(Cl)c3)CN(c3ccccc3)C(=O)CO2)CC1`: the Potency in test [9] was 24.4 µM (active); in test [4], 24.4 µM (active); in test [5], 21.7 µM (active). The Potency result in test [6] is “inactive”. For the same molecule, in [7], the molecule was classed as inactive.
With `C1COC1`, the Potency entry in test [1], in [2], in [3], in [4], in test [10] and in test [5] was “inactive” in each case. Moreover, the Potency result in test [6] and in test [8] was “inactive” each time. Also, the call in test [7] was inactive.
For `Oc1ccc(Cl)c2cccnc12`, the Potency in test [9] was 0.596 µM (active). In addition, the Potency entry in [3], in test [10], in test [5], in test [6] and in test [8] was “inactive” each time. The outcome in test [7] was inactive.
As to `C1C[C@@H]2[C@H]3CC[C@H](C3)[C@@H]2C1`, the Potency result in [9], in test [3], in [5], in test [6] and in test [8] was “inactive” throughout. Besides, the call in test [7] was inactive.
With `COc1cc(C(=O)NC2CCN(C)CC2)ccc1Nc1ncc2c(n1)N(C1CCCC1)CC(F)(F)C(=O)N2C`, the Potency in [9] was 0.112 µM (active); in [4] it was 22.3 µM (active); in [5], 15.8 µM (active). Also, the Potency entry in test [10] and in test [6] was “inactive” throughout.
Turning to `CN1CCCC(n2nc(Cc3ccc(Cl)cc3)c3ccccc3c2=O)CC1` (stereo unspecified), the Potency in test [9] is 2.66 µM (active); in test [4] it was 26.6 µM (active); in test [8], 26.6 µM (active). Further, the Potency result in test [6] was “inactive”. For the same molecule, in [7], the molecule was called inactive.
Take `CN(C(=O)CN(CCO)CC(=O)N(C)C(C)(C)Cc1ccccc1)C(C)(C)Cc1ccccc1`: the Potency entry in [1], in test [2], in test [3], in test [4] and in test [5] was “inactive” throughout.
Take `C=C1c2cccc(O)c2C(O)=C2C(=O)[C@]3(O)C(O)=C(C(N)=O)C(=O)[C@@H](N(C)C)[C@@H]3[C@@H](O)[C@H]12`: the Potency result in test [1], in test [2], in test [3], in [4], in [5] and in [6] was “inactive” in each case.
On to `CCOC(=O)c1ccccc1C(=C1C=C(Br)C(=O)C(Br)=C1)c1cc(Br)c(O)c(Br)c1`, for which the Potency entry in test [9], in test [6] and in test [8] was “inactive” throughout. Further, the Potency in test [4] is 57.5 µM (active). In [7], the call was inactive.
On to `CCOC(=O)/C=C/C(=O)OCC`, for which the Potency entry in [9], in test [3], in [5] and in test [6] was “inactive” in each case. The result in [7] was inactive.
As for `CC[C@]1(O)C[C@H]2CN(CCc3c([nH]c4ccccc34)[C@@](C(=O)OC)(c3cc4c(cc3OC)N(C=O)[C@H]3[C@@](O)(C(=O)OC)[C@H](OC(C)=O)[C@]5(CC)C=CCN6CC[C@]43[C@@H]65)C2)C1`, the Potency in test [9] was 0.0266 µM (active). Further, the Potency result in test [10], in test [5], in test [6] and in test [8] was “inactive” in each case. Also, the molecule was classed as inactive in [7].
As to `O=c1cc(-c2ccccc2)oc2cc(O)cc(O)c12`, the Potency in test [9] was 61.1 µM (active); in test [3], 48.6 µM (active). The Potency entry in test [10] and in test [5] was “inactive” in each case. In addition, the molecule was classed as inactive in [7].
For `CCCCC(CC)COP(=O)(O)O` (stereo unspecified), the Potency result in [9], in test [3], in [5], in test [6] and in test [8] was “inactive” each time. The molecule was classed as inactive in [7].
Take `Cc1ccc(Cl)c(Nc2ccccc2C(=O)O)c1Cl`: the Potency entry in [9], in test [3], in [6] and in test [8] was “inactive” in each case. The result in test [7] was inactive.
On to `O=[N+]([O-])c1ccc(Nc2ccc(Nc3ccccc3)c(S(=O)(=O)O)c2)c([N+](=O)[O-])c1`, for which the Potency result in test [9], in test [4] and in test [5] was “inactive” in each case. Also, the molecule was called inactive in test [7].
Turning to `CCCCCCCCC(CCCCCC)C(=O)O` (stereo unspecified), the Potency result in [9], in test [3] and in [8] was “inactive” in each case. Besides, in test [4], the Potency is 8.63 µM (active). The call in test [7] was inactive.
Take `C=CC(=O)[O-].C=CC(=O)[O-].[Zn+2]`: the Potency entry in test [1], in [2], in [3], in [4], in test [5] and in [6] was “inactive” throughout. Besides, the result in [7] was inactive.
In the case of `Cc1cc(=O)c2c(O)c3c(O)cc(=O)c4c3c3c(cc(O)c1c23)C(C)(C)C=4O`, the activation in [1] was -11.3% [at 19 µM]. For the same molecule, the Potency in test [3] was 1.46 µM (active). The cAMP activity change in [7] is 14.8% [at 18.9 µM].
Turning to `CC(CCC(=O)O)C(=O)O` (stereo unspecified), the Potency entry in [1], in test [2], in test [3], in [4], in [5] and in [8] was “inactive” in each case. Also, the call in test [7] was inactive.
In the case of `CC1CC(OC(=O)C(O)c2ccccc2)CC(C)(C)N1C` (stereo unspecified), the Potency entry in [1], in test [2], in test [3], in test [4] and in test [5] was “inactive” in each case. Also, the molecule was called inactive in test [7].
Take `CC(C)=CC(=O)C=C(C)C`: the Potency entry in test [1], in [2], in test [3], in test [4], in test [5] and in test [6] was “inactive” throughout. Besides, the Potency entry in [8] is “inactive”. The call in test [7] was inactive.
As to `COC(=O)[C@H]1[C@H]2C[C@@H]3c4[nH]c5cc(OC)ccc5c4CCN3C[C@H]2C[C@@H](OC(=O)/C=C/c2ccc(O)c(OC)c2)[C@@H]1OC`, the Potency entry in [1], in test [10] and in [6] was “inactive” throughout. Also, the Potency in [4] is 8.41 µM (active). Also, the call in test [7] was inactive.
As to `CC(C)Nc1cccnc1N1CCN(C(=O)c2cc3cc(NS(C)(=O)=O)ccc3[nH]2)CC1`, the Potency entry in test [1], in test [2], in test [3], in test [6] and in test [8] was “inactive” each time. Also, in test [4], the Potency was 26.6 µM (active). Besides, the molecule was classed as inactive in test [7].
In the case of `O=c1[nH]ncc2ccccc12`, the Potency result in test [1], in [2], in test [3], in test [4], in [5] and in test [6] was “inactive” each time. In addition, the Potency result in [8] is “inactive”. Further, the call in [7] was inactive.
